Assay results: article PMC7862700, “An all-to-all approach to the identification of sequence-specific readers for epigenetic DNA modifications on cytosine”

Experiments:
Experiment in all cases: DAPPL (digital affinity profiling via proximity ligation, sequencing); 10 mM Tris-HCl pH 7.5, 50 mM NaCl, 1 mM DTT, 4% glycerol, room temperature, 30 min; GST-TFs on glutathione beads, 16-mer random dsDNA library, 0.1% formaldehyde crosslink after washing; high values mean tight binding
FLI1 = biological target: T1, FLI1 (Homo sapiens, UniProt Q01543 1-452); conditions: protein: recombinant; tags: N-terminal GST; dsDNA, one strand shown
T1 sequence: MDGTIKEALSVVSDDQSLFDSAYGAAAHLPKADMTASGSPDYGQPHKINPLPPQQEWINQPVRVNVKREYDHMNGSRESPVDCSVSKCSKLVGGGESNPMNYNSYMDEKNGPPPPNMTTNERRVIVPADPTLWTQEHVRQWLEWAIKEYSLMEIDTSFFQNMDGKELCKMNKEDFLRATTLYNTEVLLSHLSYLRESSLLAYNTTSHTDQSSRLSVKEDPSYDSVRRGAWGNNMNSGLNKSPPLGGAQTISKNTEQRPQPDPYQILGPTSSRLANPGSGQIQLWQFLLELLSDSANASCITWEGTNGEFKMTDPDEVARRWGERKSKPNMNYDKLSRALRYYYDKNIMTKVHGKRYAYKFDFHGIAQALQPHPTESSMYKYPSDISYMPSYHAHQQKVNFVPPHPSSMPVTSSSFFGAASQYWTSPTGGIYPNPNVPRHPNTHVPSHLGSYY
Method in brief: (§1)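 Yeast served to express human transcription factors as GST fusions, which were then captured on glutathione beads and labelled with DNA barcodes. Pooled with a tag-only sample, they were incubated with 200 nmole of a 16-mer random double-stranded DNA library for 30 min at room temperature in Tris/NaCl/DTT/glycerol buffer, washed, crosslinked with 0.1% formaldehyde, ligated by proximity, amplified by PCR and sequenced. Dividing each hexamer's read frequency for a factor by its frequency for the tag-only sample gives the binding signal.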

ELK1 = biological target: T2, ELK1 (Homo sapiens, UniProt P19419 1-428); conditions: protein: recombinant; tags: N-terminal GST; dsDNA, one strand shown
T2 sequence: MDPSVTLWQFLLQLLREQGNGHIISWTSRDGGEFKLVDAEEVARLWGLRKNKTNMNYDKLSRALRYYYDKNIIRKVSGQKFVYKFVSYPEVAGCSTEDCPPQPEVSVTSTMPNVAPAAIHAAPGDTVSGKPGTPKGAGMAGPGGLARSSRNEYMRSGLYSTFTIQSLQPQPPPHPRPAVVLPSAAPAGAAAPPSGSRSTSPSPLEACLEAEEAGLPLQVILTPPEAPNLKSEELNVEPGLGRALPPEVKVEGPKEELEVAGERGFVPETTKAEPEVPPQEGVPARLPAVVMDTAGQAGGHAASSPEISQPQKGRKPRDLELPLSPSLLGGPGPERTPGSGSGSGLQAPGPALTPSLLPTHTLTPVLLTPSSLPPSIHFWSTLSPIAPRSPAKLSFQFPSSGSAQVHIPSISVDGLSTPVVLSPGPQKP
Method in brief: as §1

GABPA = biological target: T3, GABPA (Homo sapiens, UniProt Q06546 1-454); conditions: protein: recombinant; tags: N-terminal GST; dsDNA, one strand shown
T3 sequence: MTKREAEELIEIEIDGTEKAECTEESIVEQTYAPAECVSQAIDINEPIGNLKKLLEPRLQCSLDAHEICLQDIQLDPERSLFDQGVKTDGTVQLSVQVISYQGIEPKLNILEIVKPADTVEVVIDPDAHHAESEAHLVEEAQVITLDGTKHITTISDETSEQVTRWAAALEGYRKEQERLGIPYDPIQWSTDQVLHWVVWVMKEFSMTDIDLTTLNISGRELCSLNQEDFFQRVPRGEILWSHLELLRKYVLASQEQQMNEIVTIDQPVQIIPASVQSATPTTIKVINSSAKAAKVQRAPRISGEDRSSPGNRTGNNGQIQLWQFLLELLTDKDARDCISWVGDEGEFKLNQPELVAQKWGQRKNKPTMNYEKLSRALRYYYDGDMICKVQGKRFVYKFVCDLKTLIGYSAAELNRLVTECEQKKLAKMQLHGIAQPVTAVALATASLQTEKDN
Method in brief: as §1

ERG = biological target: T4, ERG (Homo sapiens, UniProt P11308 1-479); conditions: protein: recombinant; tags: N-terminal GST; dsDNA, one strand shown
T4 sequence: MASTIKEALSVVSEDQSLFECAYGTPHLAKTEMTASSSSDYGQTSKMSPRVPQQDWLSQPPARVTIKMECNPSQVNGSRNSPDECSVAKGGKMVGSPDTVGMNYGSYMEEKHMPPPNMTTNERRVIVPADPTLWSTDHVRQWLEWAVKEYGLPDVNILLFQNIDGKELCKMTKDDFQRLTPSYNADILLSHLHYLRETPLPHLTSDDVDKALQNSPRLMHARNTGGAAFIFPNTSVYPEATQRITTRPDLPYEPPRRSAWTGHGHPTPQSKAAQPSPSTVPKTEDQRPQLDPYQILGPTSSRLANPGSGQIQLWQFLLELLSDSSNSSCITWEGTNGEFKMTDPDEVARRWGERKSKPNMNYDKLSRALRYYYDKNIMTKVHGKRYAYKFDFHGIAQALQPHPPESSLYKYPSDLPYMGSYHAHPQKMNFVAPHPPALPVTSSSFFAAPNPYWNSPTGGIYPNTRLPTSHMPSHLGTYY
Method in brief: as §1

ELF1 = ELF1 (Homo sapiens, UniProt P32519 1-619); conditions: protein: recombinant; tags: N-terminal GST; dsDNA, one strand shown
Method in brief: as §1

EHF = biological target: T5, EHF (Homo sapiens, UniProt Q9NZC4 1-300); conditions: protein: recombinant; tags: N-terminal GST; dsDNA, one strand shown
T5 sequence: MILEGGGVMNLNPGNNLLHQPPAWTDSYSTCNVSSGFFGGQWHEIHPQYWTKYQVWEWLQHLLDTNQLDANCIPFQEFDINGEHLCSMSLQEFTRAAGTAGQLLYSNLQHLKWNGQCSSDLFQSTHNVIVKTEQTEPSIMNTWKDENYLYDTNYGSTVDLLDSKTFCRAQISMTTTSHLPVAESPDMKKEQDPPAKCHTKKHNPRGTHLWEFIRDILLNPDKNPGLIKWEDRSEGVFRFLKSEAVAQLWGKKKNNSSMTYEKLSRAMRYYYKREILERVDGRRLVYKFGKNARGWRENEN
Method in brief: as §1

SPI1 = SPI1 (Homo sapiens, UniProt P17947 1-270); conditions: protein: recombinant; tags: N-terminal GST; dsDNA, one strand shown
Method in brief: as §1

SPIB = SPIB (Homo sapiens, UniProt Q01892 1-262); conditions: protein: recombinant; tags: N-terminal GST; dsDNA, one strand shown
Method in brief: as §1

ELK3 = biological target: T6, ELK3 (Homo sapiens, UniProt P41970 1-407); conditions: protein: recombinant; tags: N-terminal GST; dsDNA, one strand shown
T6 sequence: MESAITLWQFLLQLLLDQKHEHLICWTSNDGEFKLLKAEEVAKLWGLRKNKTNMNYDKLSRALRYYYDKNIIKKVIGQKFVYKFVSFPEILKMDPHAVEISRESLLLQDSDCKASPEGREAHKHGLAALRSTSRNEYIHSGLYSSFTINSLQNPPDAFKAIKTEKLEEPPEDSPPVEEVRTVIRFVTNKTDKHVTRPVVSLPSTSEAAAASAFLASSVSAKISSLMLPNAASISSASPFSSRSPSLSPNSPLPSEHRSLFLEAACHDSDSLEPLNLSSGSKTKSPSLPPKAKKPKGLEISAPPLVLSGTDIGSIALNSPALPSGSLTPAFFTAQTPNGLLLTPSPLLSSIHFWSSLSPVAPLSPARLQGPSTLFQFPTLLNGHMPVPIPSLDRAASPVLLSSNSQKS
Method in brief: as §1

FEV = biological target: T7, FEV (Homo sapiens, UniProt Q99581 1-238); conditions: protein: recombinant; tags: N-terminal GST; dsDNA, one strand shown
T7 sequence: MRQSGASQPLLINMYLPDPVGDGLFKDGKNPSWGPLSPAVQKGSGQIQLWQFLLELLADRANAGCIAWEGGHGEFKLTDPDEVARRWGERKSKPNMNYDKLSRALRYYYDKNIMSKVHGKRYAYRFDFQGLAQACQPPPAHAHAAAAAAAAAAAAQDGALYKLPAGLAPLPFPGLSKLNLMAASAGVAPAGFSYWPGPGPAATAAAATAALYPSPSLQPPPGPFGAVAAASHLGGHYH
Method in brief: as §1

ETV5 = ETV5 (Homo sapiens, UniProt P41161 1-510); conditions: protein: recombinant; tags: N-terminal GST; dsDNA, one strand shown
Method in brief: as §1

HSF1 = HSF1 (Homo sapiens, UniProt Q00613 1-529); conditions: protein: recombinant; tags: N-terminal GST; chain copies: 3; dsDNA, one strand shown
Method in brief: as §1

SPIC = biological target: T8, SPIC (Homo sapiens, UniProt Q8N5J4 1-248); conditions: protein: recombinant; tags: N-terminal GST; dsDNA, one strand shown
T8 sequence: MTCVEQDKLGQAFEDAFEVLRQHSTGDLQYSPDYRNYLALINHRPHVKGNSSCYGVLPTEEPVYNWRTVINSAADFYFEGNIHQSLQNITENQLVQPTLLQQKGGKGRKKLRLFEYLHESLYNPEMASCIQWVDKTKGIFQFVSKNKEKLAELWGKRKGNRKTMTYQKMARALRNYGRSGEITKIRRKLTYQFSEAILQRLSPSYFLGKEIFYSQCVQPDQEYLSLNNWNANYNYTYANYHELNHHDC
Method in brief: as §1

ELF4 = ELF4 (Homo sapiens, UniProt Q99607 1-663); conditions: protein: recombinant; tags: N-terminal GST; dsDNA, one strand shown
Method in brief: as §1

ELK4 = biological target: T9, ELK4 (Homo sapiens, UniProt P28324-2 1-405); conditions: protein: recombinant; tags: N-terminal GST; dsDNA, one strand shown
T9 sequence: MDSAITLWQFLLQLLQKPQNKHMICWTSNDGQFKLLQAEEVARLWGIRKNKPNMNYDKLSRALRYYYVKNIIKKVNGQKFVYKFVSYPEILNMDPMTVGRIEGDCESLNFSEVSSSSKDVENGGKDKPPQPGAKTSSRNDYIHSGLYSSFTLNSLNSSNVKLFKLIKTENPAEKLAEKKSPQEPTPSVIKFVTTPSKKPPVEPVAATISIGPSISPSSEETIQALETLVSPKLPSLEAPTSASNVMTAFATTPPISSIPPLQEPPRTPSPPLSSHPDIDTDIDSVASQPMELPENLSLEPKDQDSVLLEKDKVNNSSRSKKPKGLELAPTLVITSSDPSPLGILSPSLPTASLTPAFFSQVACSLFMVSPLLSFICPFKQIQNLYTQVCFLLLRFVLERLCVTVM
Method in brief: as §1

ETV2 = biological target: T10, ETV2 (Homo sapiens, UniProt O00321 1-342); conditions: protein: recombinant; tags: N-terminal GST; dsDNA, one strand shown
T10 sequence: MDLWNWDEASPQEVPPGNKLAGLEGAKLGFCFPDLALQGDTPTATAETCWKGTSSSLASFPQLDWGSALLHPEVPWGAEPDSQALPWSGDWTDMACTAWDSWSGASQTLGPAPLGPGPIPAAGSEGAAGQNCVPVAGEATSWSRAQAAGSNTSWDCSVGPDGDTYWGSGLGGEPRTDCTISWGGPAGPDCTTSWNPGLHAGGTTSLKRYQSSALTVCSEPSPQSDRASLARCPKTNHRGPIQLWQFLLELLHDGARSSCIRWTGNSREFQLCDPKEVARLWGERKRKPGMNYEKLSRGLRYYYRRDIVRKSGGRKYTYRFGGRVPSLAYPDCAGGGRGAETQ
Method in brief: as §1

ELF3 = biological target: T11, ELF3 (Homo sapiens, UniProt P78545 1-371); conditions: protein: recombinant; tags: N-terminal GST; dsDNA, one strand shown
T11 sequence: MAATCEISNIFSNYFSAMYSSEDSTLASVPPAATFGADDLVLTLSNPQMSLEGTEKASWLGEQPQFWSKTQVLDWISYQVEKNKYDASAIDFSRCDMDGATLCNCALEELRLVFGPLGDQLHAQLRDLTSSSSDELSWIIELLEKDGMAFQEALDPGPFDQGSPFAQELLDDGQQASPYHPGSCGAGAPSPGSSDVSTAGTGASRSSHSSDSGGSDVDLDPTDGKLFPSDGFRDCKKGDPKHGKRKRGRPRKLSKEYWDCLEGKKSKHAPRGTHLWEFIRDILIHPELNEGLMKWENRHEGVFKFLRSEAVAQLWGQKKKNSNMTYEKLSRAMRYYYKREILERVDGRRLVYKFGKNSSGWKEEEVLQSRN
Method in brief: as §1

CRX = CRX (Homo sapiens, UniProt O43186 1-299); conditions: protein: recombinant; tags: N-terminal GST; dsDNA, one strand shown
Method in brief: as §1

ETV1 = ETV1 (Homo sapiens, UniProt P50549 1-477); conditions: protein: recombinant; tags: N-terminal GST; dsDNA, one strand shown
Method in brief: as §1

Sequence of ETV5 (P41161 whole entry): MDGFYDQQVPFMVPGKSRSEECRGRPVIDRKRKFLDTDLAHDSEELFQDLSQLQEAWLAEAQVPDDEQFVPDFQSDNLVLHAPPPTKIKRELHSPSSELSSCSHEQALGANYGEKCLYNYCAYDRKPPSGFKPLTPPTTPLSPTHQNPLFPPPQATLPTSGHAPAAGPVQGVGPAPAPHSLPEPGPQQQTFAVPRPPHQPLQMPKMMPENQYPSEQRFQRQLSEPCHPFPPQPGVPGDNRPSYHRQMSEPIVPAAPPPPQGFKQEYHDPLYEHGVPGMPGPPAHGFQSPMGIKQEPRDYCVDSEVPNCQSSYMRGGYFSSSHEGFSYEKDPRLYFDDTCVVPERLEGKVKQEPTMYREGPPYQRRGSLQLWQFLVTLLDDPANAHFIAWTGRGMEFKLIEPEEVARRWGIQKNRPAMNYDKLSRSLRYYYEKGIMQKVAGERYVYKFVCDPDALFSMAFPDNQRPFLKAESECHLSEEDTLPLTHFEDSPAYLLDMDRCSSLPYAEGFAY
Sequence of ETV1 (P50549 whole entry): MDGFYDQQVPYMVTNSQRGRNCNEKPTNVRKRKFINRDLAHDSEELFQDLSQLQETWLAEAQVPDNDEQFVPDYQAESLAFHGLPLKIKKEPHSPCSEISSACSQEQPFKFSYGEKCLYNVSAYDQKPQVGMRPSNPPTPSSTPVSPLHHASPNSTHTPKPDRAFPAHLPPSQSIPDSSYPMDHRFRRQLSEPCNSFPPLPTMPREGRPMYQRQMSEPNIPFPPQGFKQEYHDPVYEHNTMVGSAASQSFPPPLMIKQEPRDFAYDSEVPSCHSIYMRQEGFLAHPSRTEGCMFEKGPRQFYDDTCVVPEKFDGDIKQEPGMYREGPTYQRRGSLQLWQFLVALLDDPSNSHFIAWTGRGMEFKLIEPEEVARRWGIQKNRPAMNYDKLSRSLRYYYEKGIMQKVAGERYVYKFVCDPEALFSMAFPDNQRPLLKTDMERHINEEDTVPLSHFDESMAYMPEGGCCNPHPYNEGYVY
Sequence of ELF4 (Q99607 whole entry): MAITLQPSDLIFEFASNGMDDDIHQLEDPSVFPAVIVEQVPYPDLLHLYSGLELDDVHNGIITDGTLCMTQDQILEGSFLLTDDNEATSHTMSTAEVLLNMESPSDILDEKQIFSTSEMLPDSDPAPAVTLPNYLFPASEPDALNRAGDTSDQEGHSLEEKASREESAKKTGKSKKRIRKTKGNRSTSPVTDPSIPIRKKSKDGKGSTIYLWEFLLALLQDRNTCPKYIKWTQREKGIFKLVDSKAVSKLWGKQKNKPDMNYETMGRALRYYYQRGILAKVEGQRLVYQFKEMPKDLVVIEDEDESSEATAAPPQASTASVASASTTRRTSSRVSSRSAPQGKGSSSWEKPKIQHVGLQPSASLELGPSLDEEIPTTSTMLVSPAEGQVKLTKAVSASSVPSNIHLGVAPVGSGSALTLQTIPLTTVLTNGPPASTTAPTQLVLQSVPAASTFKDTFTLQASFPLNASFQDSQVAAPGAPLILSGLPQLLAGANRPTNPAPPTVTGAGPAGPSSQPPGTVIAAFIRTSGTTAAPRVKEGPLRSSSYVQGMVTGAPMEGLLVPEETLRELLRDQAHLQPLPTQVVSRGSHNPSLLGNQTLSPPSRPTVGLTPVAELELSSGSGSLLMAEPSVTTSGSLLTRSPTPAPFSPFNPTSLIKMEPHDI
Sequence of HSF1 (Q00613 whole entry): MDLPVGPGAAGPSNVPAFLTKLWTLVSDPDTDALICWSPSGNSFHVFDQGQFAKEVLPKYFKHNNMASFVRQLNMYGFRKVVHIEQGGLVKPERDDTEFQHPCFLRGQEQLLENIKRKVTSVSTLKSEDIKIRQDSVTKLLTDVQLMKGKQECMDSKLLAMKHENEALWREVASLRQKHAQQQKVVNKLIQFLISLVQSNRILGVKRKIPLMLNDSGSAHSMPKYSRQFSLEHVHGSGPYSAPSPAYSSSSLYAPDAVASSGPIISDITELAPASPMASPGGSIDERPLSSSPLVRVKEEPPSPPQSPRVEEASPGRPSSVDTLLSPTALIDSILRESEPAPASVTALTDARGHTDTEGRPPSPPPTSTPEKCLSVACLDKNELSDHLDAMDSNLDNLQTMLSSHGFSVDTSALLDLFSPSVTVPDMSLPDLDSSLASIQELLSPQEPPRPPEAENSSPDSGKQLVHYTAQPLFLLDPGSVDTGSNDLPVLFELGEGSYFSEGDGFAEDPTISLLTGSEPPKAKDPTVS
Sequence of ELF1 (P32519 whole entry): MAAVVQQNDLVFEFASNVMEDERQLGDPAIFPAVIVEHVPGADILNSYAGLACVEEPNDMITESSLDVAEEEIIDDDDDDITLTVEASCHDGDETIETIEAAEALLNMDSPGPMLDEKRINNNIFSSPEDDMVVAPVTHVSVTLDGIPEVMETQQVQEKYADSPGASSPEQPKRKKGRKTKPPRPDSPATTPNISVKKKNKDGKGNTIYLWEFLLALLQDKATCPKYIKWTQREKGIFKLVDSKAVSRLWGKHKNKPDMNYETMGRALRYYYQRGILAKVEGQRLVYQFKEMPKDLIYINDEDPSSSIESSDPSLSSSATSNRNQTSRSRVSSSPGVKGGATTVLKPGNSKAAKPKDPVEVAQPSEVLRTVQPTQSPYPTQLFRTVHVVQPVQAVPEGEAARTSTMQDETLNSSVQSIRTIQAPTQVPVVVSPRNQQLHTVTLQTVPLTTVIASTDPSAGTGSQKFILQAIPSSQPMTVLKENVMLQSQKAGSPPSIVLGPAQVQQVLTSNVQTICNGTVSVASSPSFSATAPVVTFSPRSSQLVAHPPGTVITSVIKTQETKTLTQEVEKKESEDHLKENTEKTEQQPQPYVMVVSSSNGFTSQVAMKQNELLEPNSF
Sequence of SPIB (Q01892 whole entry): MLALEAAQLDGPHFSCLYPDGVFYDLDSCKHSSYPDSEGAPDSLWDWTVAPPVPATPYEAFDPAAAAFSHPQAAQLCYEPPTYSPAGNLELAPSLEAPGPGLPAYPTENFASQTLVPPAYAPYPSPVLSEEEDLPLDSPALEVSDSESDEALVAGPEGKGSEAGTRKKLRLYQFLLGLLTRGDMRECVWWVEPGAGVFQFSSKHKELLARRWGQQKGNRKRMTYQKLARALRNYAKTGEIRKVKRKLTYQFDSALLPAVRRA
Sequence of CRX (O43186 whole entry): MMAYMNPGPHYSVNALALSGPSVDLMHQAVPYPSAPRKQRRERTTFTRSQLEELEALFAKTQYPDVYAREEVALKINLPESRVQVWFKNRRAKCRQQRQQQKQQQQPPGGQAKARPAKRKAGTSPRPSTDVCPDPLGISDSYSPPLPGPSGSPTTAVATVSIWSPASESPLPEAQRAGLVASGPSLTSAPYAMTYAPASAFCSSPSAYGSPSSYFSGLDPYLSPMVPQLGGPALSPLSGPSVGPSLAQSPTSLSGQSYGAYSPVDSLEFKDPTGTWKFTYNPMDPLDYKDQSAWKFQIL

With TAAAAG as the sequence, how does the binding signal (FLI1) read?
The binding signal was 1.12 fold enrichment (6-mer frequency, TF over GST control).

What about the binding signal (ELK1) of the same sequence?
The binding signal was 1.18 fold enrichment (6-mer frequency, TF over GST control).

What about the binding signal (GABPA) of the same sequence?
The binding signal was 1.24 fold enrichment (6-mer frequency, TF over GST control).

And the binding signal (ERG)?
Its binding signal is 1.1 fold enrichment (6-mer frequency, TF over GST control).

And the binding signal (ELF1)?
Its binding signal is 1.12 fold enrichment (6-mer frequency, TF over GST control).

What about the binding signal (EHF) of the same sequence?
The binding signal was 1.16 fold enrichment (6-mer frequency, TF over GST control).

And the binding signal (SPI1)?
The binding signal was 1.31 fold enrichment (6-mer frequency, TF over GST control).

And the binding signal (SPIB)?
Its binding signal is 1.18 fold enrichment (6-mer frequency, TF over GST control).

What about the binding signal (ELK3) of the same sequence?
The binding signal was 1.15 fold enrichment (6-mer frequency, TF over GST control).

And the binding signal (FEV)?
The binding signal was 1.08 fold enrichment (6-mer frequency, TF over GST control).

What about the binding signal (ETV5) of the same sequence?
The binding signal was 1.19 fold enrichment (6-mer frequency, TF over GST control).

And the binding signal (HSF1)?
Its binding signal is 1.43 fold enrichment (6-mer frequency, TF over GST control).

And the binding signal (SPIC)?
The binding signal was 1.14 fold enrichment (6-mer frequency, TF over GST control).

And the binding signal (ELF4)?
The binding signal was 1.17 fold enrichment (6-mer frequency, TF over GST control).

And the binding signal (ELK4)?
The binding signal was 1.2 fold enrichment (6-mer frequency, TF over GST control).

And the binding signal (ETV2)?
The binding signal was 1.22 fold enrichment (6-mer frequency, TF over GST control).

What about the binding signal (ELF3) of the same sequence?
Its binding signal is 1.21 fold enrichment (6-mer frequency, TF over GST control).

And the binding signal (CRX)?
The binding signal was 1.72 fold enrichment (6-mer frequency, TF over GST control).

And the binding signal (ETV1)?
The binding signal was 1.18 fold enrichment (6-mer frequency, TF over GST control).
